Experimental findings from ChEMBL document CHEMBL1961873, “Compounds: GSK PKIS; Assays: Nanosyn kinase panel” (2012) are described below.

Assay [1] has as its target Tyrosine-protein kinase SYK (Homo sapiens) (UniProt P43405). Particulars: at 1 µM.
Assay [2] has as its target T1, Tyrosine-protein kinase Tec (Homo sapiens) (UniProt P42680).
T1 sequence (whole entry): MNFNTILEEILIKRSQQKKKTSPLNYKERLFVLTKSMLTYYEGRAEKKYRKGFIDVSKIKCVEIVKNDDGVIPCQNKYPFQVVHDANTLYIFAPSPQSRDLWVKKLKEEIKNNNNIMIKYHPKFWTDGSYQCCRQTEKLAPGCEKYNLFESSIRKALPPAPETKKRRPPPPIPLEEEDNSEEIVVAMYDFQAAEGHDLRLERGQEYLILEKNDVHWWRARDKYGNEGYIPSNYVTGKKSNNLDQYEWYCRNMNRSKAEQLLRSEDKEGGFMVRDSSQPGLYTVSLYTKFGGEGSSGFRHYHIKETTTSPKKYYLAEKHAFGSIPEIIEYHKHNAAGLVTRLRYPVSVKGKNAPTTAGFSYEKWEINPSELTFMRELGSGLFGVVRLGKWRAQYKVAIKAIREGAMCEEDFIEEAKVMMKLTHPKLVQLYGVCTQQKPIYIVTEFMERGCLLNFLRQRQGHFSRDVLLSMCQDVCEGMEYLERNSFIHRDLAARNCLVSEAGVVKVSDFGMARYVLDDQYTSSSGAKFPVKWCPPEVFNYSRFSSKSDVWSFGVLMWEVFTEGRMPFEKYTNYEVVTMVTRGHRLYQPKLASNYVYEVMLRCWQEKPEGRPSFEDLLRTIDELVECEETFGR
Particulars: at 0.1 µM.

For assay [3], the target named is T1, Tyrosine-protein kinase Tec (Homo sapiens). The settings on record: at 1 µM.
Assay [4] concerns the target Angiopoietin-1 receptor (Homo sapiens) (UniProt Q02763). Particulars: at 0.1 µM.
Assay [5] has the same target. Particulars: at 1 µM.
The target of assay [6] is T2, Non-receptor tyrosine-protein kinase TNK1 (Homo sapiens) (UniProt Q13470).
T2 sequence (whole entry): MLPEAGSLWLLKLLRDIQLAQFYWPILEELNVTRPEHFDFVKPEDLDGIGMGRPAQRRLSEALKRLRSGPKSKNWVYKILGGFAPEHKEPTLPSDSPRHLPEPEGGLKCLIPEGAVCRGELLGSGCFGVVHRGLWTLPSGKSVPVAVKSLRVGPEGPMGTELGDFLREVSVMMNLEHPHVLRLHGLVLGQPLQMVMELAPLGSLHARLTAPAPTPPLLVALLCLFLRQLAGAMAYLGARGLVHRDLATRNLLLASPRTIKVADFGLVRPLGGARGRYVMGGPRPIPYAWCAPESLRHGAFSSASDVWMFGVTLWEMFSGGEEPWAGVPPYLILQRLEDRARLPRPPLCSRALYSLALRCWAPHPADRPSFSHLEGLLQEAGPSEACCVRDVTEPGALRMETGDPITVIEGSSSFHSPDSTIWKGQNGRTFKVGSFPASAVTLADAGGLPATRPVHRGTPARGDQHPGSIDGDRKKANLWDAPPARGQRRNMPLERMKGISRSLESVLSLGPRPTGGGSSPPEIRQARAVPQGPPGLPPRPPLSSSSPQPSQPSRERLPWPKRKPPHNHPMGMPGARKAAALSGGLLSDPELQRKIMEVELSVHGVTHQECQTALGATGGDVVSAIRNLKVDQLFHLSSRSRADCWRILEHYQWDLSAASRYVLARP
The settings on record: at 0.1 µM.

The target of assay [7] is T2, Non-receptor tyrosine-protein kinase TNK1 (Homo sapiens). The settings on record: at 1 µM.
In assay [8] the target is Activated CDC42 kinase 1 (Homo sapiens) (UniProt Q07912). Particulars: at 0.1 µM.
The target is the same in assay [9]. The settings on record: at 1 µM.
In assay [10] the target is High affinity nerve growth factor receptor (Homo sapiens) (UniProt P04629). Particulars: at 0.1 µM.
The target is the same in assay [11]. Particulars: at 1 µM.
The target in assay [12] is BDNF/NT-3 growth factors receptor (Homo sapiens) (UniProt Q16620). The settings on record: at 0.1 µM.
Assay [13] shares this target. Particulars: at 1 µM.
Assay [14] deals with NT-3 growth factor receptor (Homo sapiens) (UniProt Q16288). The settings on record: at 0.1 µM.
Assay [15] has the same target. The settings on record: at 1 µM.
The target in assay [16] is T3, Tyrosine-protein kinase TXK (Homo sapiens) (UniProt P42681).
T3 sequence (whole entry): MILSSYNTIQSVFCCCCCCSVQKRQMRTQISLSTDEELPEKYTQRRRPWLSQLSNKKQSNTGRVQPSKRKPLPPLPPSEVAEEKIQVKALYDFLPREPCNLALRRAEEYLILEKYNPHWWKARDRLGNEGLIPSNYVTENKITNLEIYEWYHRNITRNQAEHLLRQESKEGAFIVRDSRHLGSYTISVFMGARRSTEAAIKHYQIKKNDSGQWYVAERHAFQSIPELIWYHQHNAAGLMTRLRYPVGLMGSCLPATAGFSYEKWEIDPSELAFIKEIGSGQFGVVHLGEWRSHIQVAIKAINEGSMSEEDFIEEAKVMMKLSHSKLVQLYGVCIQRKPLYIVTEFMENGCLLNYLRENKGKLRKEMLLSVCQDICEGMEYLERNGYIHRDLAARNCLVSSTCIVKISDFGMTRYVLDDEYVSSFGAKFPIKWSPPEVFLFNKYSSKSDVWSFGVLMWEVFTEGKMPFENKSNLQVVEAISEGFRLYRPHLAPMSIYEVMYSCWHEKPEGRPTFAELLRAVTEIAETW
Particulars: at 0.1 µM.

Assay [17] addresses T3, Tyrosine-protein kinase TXK (Homo sapiens). Particulars: at 1 µM.
Assay [18] addresses Non-receptor tyrosine-protein kinase TYK2 (Homo sapiens) (UniProt P29597). Particulars: at 0.1 µM.
The target in assay [19] is T4, Dual specificity protein kinase TTK (Homo sapiens) (UniProt P33981).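 Further: reported figures are mean TTK inhibition at 1 µM.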
T4 sequence (whole entry): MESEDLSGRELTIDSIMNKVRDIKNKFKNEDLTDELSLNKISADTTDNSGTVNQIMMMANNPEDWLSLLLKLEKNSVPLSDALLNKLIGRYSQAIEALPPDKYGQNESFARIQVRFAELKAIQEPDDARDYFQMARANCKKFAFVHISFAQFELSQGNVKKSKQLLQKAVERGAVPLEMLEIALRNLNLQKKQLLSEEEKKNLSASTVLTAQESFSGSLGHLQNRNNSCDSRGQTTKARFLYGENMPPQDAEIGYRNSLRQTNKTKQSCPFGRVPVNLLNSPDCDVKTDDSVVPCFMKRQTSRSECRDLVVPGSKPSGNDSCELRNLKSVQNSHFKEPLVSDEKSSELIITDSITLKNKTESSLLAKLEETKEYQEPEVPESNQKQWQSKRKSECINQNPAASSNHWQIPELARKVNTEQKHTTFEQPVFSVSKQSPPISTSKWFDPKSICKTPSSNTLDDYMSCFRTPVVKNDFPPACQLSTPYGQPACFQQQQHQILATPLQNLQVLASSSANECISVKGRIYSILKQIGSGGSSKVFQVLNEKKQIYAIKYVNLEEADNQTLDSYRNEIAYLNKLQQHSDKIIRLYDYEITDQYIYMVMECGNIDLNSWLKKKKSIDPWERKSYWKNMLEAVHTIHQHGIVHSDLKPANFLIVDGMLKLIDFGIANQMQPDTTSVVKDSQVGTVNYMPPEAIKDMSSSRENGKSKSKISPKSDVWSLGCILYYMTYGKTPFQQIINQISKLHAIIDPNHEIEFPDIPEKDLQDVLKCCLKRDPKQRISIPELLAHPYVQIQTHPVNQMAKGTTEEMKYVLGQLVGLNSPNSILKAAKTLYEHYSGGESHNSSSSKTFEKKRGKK
Particulars: at 1 µM.

In assay [20] the target is T5, Aurora kinase A (Homo sapiens) (UniProt O14965).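 Further: each reported value is a mean percent inhibition of Aurora-A.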
T5 sequence (whole entry): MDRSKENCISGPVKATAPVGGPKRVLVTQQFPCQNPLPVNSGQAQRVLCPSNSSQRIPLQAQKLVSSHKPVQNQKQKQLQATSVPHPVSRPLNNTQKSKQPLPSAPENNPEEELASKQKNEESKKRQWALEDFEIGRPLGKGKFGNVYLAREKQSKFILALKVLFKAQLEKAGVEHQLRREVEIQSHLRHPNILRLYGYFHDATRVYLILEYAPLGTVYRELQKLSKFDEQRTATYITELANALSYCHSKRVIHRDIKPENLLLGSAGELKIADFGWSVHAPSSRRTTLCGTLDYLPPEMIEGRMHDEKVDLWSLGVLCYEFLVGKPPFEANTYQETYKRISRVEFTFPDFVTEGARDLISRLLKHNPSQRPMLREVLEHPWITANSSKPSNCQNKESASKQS
The settings on record: at 0.1 µM.

Each structure is given as a SMILES string.

Sequence of High affinity nerve growth factor receptor (Homo sapiens) (P04629 33-796 limits assumed): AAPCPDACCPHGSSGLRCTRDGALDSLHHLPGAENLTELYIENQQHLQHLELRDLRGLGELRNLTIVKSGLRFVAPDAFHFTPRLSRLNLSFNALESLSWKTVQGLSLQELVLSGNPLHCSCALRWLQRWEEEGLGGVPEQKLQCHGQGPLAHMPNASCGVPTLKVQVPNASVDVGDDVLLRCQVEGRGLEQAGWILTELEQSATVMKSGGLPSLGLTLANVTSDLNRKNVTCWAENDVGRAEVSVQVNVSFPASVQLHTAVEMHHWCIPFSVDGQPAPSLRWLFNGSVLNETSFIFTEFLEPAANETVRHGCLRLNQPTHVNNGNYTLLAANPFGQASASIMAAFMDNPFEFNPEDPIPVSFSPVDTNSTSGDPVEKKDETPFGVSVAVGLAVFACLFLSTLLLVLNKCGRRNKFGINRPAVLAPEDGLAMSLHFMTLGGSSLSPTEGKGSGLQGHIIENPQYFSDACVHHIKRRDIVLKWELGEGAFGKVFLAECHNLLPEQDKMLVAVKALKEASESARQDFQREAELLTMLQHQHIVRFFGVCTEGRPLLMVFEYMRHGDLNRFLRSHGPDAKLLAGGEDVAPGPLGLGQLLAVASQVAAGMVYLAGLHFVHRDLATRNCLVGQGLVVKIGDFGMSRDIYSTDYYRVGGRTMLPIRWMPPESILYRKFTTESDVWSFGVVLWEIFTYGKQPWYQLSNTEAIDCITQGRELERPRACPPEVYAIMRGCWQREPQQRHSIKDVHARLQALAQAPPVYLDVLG
Sequence of Angiopoietin-1 receptor (Homo sapiens) (Q02763 whole entry): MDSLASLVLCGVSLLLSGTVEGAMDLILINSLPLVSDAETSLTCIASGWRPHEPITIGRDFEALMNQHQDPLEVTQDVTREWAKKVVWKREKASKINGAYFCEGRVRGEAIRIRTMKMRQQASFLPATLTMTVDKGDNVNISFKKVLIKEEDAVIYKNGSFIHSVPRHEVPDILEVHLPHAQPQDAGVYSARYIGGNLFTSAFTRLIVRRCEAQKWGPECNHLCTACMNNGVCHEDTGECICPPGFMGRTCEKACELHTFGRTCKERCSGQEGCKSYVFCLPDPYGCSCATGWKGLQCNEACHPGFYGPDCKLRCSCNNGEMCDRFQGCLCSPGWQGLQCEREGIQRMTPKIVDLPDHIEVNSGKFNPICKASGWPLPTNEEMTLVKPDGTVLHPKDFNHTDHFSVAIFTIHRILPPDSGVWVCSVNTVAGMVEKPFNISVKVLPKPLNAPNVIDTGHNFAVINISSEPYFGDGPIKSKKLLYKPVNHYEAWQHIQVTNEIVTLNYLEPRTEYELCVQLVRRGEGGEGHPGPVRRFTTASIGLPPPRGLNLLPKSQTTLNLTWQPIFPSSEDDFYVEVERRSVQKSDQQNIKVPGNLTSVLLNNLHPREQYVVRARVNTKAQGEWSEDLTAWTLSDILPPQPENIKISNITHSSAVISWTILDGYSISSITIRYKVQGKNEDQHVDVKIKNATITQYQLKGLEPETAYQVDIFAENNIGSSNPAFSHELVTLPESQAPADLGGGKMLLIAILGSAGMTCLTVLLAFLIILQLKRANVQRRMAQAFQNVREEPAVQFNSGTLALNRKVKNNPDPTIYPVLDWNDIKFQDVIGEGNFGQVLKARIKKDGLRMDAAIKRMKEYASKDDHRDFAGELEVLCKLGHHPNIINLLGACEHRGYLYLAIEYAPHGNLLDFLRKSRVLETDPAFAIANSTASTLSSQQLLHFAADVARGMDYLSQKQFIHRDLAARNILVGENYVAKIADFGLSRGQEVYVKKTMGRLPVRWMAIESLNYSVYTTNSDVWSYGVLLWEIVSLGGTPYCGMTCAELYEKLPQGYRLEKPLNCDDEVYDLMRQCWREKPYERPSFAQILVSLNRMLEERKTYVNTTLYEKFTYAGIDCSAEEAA
Sequence of BDNF/NT-3 growth factors receptor (Homo sapiens) (Q16620 32-822 limits assumed): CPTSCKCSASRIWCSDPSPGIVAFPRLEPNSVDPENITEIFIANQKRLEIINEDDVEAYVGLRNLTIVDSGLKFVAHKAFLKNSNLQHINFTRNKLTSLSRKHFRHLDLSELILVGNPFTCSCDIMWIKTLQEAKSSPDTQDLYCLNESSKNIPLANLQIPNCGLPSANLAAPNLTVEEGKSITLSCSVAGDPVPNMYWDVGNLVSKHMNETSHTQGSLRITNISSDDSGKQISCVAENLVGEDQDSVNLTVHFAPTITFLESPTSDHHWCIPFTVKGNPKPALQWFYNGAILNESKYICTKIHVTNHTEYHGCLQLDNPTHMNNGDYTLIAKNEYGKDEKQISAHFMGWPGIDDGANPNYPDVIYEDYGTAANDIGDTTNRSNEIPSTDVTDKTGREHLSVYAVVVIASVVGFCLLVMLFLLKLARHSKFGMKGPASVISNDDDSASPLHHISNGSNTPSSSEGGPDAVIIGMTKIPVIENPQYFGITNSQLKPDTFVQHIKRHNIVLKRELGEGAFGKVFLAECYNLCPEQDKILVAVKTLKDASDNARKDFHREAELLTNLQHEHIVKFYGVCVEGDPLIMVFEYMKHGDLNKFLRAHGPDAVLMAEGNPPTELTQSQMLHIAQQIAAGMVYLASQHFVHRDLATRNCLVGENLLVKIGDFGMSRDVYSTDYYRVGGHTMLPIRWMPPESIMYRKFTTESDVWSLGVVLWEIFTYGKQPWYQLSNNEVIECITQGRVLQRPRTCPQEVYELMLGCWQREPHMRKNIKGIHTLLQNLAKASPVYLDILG
Sequence of Non-receptor tyrosine-protein kinase TYK2 (Homo sapiens) (P29597 whole entry): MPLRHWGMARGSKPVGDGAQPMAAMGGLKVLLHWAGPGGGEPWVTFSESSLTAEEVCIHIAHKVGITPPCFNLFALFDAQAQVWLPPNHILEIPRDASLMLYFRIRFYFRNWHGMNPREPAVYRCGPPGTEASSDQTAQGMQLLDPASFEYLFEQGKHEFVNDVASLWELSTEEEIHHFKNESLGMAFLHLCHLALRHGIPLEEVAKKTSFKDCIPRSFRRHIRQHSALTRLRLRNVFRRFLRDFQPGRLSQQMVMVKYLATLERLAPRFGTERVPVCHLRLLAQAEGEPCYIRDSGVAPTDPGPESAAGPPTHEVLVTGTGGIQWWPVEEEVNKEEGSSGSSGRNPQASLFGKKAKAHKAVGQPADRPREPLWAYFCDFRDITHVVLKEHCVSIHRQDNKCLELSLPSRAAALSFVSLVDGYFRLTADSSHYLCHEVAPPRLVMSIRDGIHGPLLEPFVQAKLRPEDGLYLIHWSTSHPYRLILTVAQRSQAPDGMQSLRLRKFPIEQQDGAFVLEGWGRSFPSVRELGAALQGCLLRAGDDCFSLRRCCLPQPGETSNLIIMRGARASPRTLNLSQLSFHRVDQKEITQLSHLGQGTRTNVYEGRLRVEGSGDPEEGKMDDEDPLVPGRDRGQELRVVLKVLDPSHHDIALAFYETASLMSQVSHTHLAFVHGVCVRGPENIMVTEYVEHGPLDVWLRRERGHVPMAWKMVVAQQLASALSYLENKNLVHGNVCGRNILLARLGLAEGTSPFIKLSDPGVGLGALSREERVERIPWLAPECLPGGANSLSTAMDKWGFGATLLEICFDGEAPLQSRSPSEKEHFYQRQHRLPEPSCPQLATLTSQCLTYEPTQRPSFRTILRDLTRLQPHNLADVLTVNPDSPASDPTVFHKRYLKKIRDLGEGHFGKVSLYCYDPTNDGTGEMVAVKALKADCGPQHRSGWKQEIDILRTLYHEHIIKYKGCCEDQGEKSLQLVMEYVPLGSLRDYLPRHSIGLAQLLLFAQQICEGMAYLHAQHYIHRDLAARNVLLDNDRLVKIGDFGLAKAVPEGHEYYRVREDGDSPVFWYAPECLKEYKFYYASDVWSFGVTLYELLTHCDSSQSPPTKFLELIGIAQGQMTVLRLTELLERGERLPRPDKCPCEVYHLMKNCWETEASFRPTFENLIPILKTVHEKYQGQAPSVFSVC
Sequence of Activated CDC42 kinase 1 (Homo sapiens) (Q07912 whole entry, looked up): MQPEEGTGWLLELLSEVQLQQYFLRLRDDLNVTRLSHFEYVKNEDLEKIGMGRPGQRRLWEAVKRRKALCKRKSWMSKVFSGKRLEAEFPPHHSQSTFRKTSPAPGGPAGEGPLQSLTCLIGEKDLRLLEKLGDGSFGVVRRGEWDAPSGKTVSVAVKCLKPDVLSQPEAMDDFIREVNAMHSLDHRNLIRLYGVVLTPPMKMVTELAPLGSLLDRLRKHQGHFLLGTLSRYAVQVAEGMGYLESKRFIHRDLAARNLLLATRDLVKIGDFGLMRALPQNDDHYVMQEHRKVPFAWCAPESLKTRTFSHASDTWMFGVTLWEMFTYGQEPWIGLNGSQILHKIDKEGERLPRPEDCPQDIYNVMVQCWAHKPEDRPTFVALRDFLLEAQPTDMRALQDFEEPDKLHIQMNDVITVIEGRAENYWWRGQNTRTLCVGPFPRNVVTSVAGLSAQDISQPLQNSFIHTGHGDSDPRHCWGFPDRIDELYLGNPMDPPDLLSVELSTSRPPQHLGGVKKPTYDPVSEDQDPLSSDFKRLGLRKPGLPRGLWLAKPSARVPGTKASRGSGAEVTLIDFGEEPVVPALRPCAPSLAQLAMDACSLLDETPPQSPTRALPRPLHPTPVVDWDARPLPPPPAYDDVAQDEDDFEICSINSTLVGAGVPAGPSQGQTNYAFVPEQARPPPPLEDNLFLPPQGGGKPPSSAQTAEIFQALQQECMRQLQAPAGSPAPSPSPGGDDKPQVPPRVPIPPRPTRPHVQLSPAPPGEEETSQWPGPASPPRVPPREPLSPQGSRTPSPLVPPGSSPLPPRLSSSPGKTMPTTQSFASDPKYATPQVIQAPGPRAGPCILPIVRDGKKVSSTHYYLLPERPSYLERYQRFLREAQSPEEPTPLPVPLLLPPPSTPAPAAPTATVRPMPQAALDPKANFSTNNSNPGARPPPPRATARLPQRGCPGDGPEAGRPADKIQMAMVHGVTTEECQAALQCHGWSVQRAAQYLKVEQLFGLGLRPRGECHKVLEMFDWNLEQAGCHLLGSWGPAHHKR

The term inhibition denotes the relative decrease from the control value, in per cent. `NC(=O)Cc1ccccc1Oc1nccc(-c2c(-c3ccc(F)cc3)ncn2C2CCNCC2)n1`: the inhibition in assay [1] was -0.38%; in assay [2] it was 4.14%; in assay [3], 4.45%; in [4], 3.62%; in assay [5] it was 4.3%; in assay [6] it was -0.61%. Further, the inhibition in [7] is -3.16%; in assay [8] it was 1.43%; in assay [9], 2.74%; in [10] it was -0.18%; in assay [11] it was 1.31%; in assay [12], 0.02%. For the same compound, the inhibition in assay [13] was 0.58%; in [14] it was 0.22%; in assay [15] it was 0.96%; in assay [16], 3.01%; in assay [17] it was 4.27%; in assay [18], -1.14%. The inhibition in assay [19] was 7.71%; in assay [20] it was 1.9%.

Regarding `NC(=O)c1ccc(Oc2nccc(-c3c(-c4ccc(F)cc4)ncn3C3CCNCC3)n2)cc1`, the inhibition worked out at 2.71% in assay [1]; 8.39% in assay [2]; 6.14% in assay [3]; 5.16% in assay [4]; 6.4% in assay [5]; 4.4% in assay [6]. In addition, the inhibition was 4.01% in assay [7]; 0.55% in [8]; 1.67% in assay [9]; 2.53% in assay [10]; 5.13% in assay [11]; 4.3% in assay [12]. For the same compound, the inhibition in assay [13] is 5.18%; in assay [14], 3.1%; in assay [15] it was 4.93%; in [16] it was 8.98%; in assay [17] it was 6.85%; in assay [18], -1.79%. Further, the inhibition in [19] was 12.5%; in assay [20], 3.58%.

For the compound `NC(=O)c1cc(-c2ccncc2)cc(-c2ccccc2)c1N`, the inhibition was 1.64% in [1]; 18.5% in assay [2]; 58.7% in assay [3]; 3.02% in assay [4]; 6.28% in [5]; 1.93% in assay [6]. Also, the inhibition in [7] was 6.5%; in [8] it was 1.25%; in assay [9], 7.25%; in assay [10], 1.66%; in assay [11], 1.84%; in [12], 2.94%. Besides, the inhibition in [13] is 3.86%; in [14] it was 3.19%; in [15], 4.68%; in assay [16], 45%; in assay [17], 76.1%; in [18] it was -3.77%. The inhibition was found to be 10.8% in assay [19] and 2.73% in assay [20].

On to `COc1cc(Nc2ncc3c(C)nc(-c4cccc(Oc5ccccc5)c4)n3n2)cc(OC)c1OC`, for which the inhibition was determined as 0.13% in assay [1]; 2.22% in assay [2]; 5.31% in [3]; 1.33% in assay [4]; 3.09% in assay [5]; 4.56% in assay [6]. Further, the inhibition turned out to be 23.8% in assay [7]; 0.46% in assay [8]; 1.9% in assay [9]; 2.69% in assay [10]; 1.05% in assay [11]; 0.27% in [12]. Also, the inhibition in assay [13] was 1.55%; in assay [14], 1.86%; in [15], 2.38%; in [16], 2.38%; in assay [17], 4.09%; in assay [18], -0.63%. The figures for the inhibition in [19] and in [20] were 14.8% and 2.19%, respectively.

With `C[C@@H](Oc1cc(-n2cnc3ccc(OC4CCN(C)CC4)cc32)sc1C(N)=O)c1ccccc1Cl`, the inhibition in [1] was 2.16%; in assay [2], 2.27%; in [3] it was 1.73%; in assay [4] it was 7.19%; in assay [5], 11.9%; in assay [6], 3.41%. Further, the inhibition is 18.1% in assay [7]; -0.17% in assay [8]; 1.13% in assay [9]; 2.29% in assay [10]; 8.12% in [11]; 3.68% in assay [12]. Also, the inhibition in assay [13] is 7.84%; in assay [14], 2.56%; in assay [15] it was 9.09%; in assay [16], 3.26%; in assay [17], 19%; in assay [18], -3.41%. Also, the inhibition in [19] is 8.91%; in assay [20], -0.97%.

As for `Cc1ccc(C(=O)NC(C)C)cc1-c1ccc(C(=O)NCC2CC2)cc1`, the inhibition in [1] was -0.36%; in assay [2], -2.75%; in assay [3], -2.37%; in assay [4], -0.76%; in [5], -0.28%; in assay [6] it was -4.74%. Further, the inhibition was -5.58% in [7]; -0.81% in assay [8]; 0.35% in [9]; -0.37% in assay [10]; 0.4% in assay [11]; -1.41% in [12]. For the same compound, the inhibition in assay [13] was 0.73%; in assay [14] it was 0.1%; in assay [15], 1.79%; in [16] it was -1.45%; in [17], -1.03%; in assay [18] it was 1.94%. For the same compound, the values for the inhibition in assay [19] and in assay [20] were -5.81% and -3.2%, respectively.
